What was measured:
Details in all cases: concentration: 1 μM,replicates: in singlicate; n = 1
FGFR1 = tested on: FGFR1
FGFR2 = tested on: FGFR2
FGFR3 = tested on: FGFR3
FGFR4 = tested on: FGFR4
FGR = tested on: FGR
FLT1 = tested on: FLT1
FLT3-autoinhibited = tested on: FLT3-autoinhibited
FLT3 = tested on: FLT3
FLT4 = tested on: FLT4
FRK = tested on: FRK
FYN = tested on: FYN
GAK = tested on: GAK
GCN2(Kin.Dom.2,S808G) = tested on: T1, GCN2(Kin.Dom.2,S808G)
T1 construct: gene EIF2AK4

GRK1 = tested on: GRK1
GRK2 = tested on: T2, GRK2
T2 construct: gene ADRBK1

GRK3 = tested on: T3, GRK3
T3 construct: gene ADRBK2

GRK4 = tested on: GRK4
GRK7 = tested on: GRK7
GSK3A = tested on: GSK3A
GSK3B = tested on: GSK3B
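Further: KINOMEscan kinase panel screen.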

SMILES	%Inh (FGFR1) [%]	%Inh (FGFR2) [%]	%Inh (FGFR3) [%]	%Inh (FGFR4) [%]	%Inh (FGR) [%]	%Inh (FLT1) [%]	%Inh (FLT3-autoinhibited) [%]	%Inh (FLT3) [%]	%Inh (FLT4) [%]	%Inh (FRK) [%]	%Inh (FYN) [%]	%Inh (GAK) [%]	%Inh (GCN2(Kin.Dom.2,S808G)) [%]	%Inh (GRK1) [%]	%Inh (GRK2) [%]	%Inh (GRK3) [%]	%Inh (GRK4) [%]	%Inh (GRK7) [%]	%Inh (GSK3A) [%]	%Inh (GSK3B) [%]
Cl.Cl.Nc1nc(-c2ccc3c(N)n[nH]c3c2)cc(N2CCCC(NC(=O)c3ccccc3)C2)n1 (centres unmarked) [GSK2286775]	0	0	11	0	8	16	2	0	0	0	34	2	0	0	0	19	55	0	0	15
Cl.Cl.NC[C@H](Cc1ccc(C(F)(F)F)cc1)NC(=O)c1cc(Br)c(-c2ccnc3[nH]ccc23)s1 [GSK1487252]	14	17	24	57	31	62	23	63	54	15	15	0	4	93.7	35	75	8	95.3	0	18
C[C@H]1Oc2cc(cnc2N)-c2c(nn(C)c2C#N)CN(C)C(=O)c2ccc(F)cc21	12	26	0	0	33	0	0	26	0	92	19	25	0	95.8	2	0	0	94.3	21	0
C=CC(=O)Nc1cc2c(Nc3ccc(F)c(Cl)c3)ncnc2cc1OCCCN1CCOCC1 [GW781483]	0	0	0	0	14	15	2	27	0	30	0	66	–	0	19	3	39	0	0	0
CCn1c(-c2nonc2N)nc2c(C#CC(C)(C)O)nc(OCCN)cc21.Cl.Cl [GSK902056]	0	100	7	0	30	16	0	0	0	6	0	9	9	19	0	39	14	0	63	36
Cc1cc(C(=O)Nc2ccc(Oc3ccc4nc(NC(=O)C5CC5)cn4n3)cc2)nn1-c1ccccc1	21	28	7	13	59	88	18	97.5	94	0	13	6	0	0	0	0	6	0	0	0
CN(C)CCOc1ccc(-c2cc(-c3c[nH]nc3-c3ccccn3)ccn2)cc1 [GW835314]	47	17	31	8	7	0	35	59	11	10	15	75	0	17	0	12	3	0	0	7
Cl.Cl.NC[C@H](CC1CCCCC1)NC(=O)c1cc(Br)c(-c2ccnc3[nH]ccc23)s1 [GSK1581427]	35	18	13	16	33	39	8	68	22	19	25	71	0	90.2	0	44	88	90	0	13
CCN(CC)CCCCNc1ncc2cc(-c3c(Cl)cccc3Cl)c(NC(=O)NC(C)(C)C)nc2n1	98.6	96.4	95.5	28	90.3	99	24	98.1	83	96.2	87	42	53	12	22	28	7	0	0	26
Cc1ccc(-n2nc(C(C)(C)C)cc2NC(=O)Nc2ccc(OCCN3CCOCC3)c3ccccc23)cc1 [GW839464]	–	2	0	0	–	67	0	29	58	48	0	0	0	0	5	0	16	0	29	0
Cc1n[nH]c2ccc(-c3cc(OC[C@@H](N)Cc4ccccc4)cnc3-c3ccoc3)cc12.O=C(O)C(F)(F)F.O=C(O)C(F)(F)F [GSK507358]	0	0	0	0	45	2	0	0	5	0	12	82	0	0	0	21	34	0	80	49
CNC(=O)c1ccccc1Sc1ccc2c(/C=C/c3ccccn3)n[nH]c2c1	–	86	81	12	85	99.6	15	0	100	0	14	10	0	25	22	44	11	0	0	9
Cc1occc1-c1nc(N)c(OC[C@@H](N)Cc2c[nH]c3ccccc23)cc1-c1cc2c(C)n[nH]c2cn1 [GSK1660450]	49	4	0	0	91.6	31	0	0	25	75	87	87	0	74	0	0	49	87	95.7	97.9
CC(C)Nc1cc(-c2ccc3c(N)n[nH]c3c2)nc(N)n1 [GSK2221681]	20	0	5	5	3	18	0	0	14	3	33	0	0	0	0	0	34	0	0	4
C[C@@H](Oc1cc(-c2cnn(C3CCNCC3)c2)cnc1N)c1c(Cl)ccc(F)c1Cl	22	0	24	0	46	28	31	40	4	36	15	2	0	15	16	0	10	0	68	36
CCN(CC)CCOc1ccc(Nc2ncc3cc(-c4c(Cl)cccc4Cl)c(=O)n(C)c3n2)cc1 [SB-601273]	99.9	100	100	97.9	100	99	65	98.7	95.8	100	100	97	100	6	29	57	0	0	17	0
C[C@@H]1CCN(C(=O)CC#N)C[C@@H]1N(C)c1ncnc2[nH]ccc12	0	0	0	0	1	0	0	0	0	0	8	19	0	15	0	0	0	25	0	0
COc1ccc(C[C@@H](CN)NC(=O)c2cc(Br)c(-c3ccnc4[nH]ccc34)s2)cc1.Cl.Cl [GSK1389063]	95.8	83	69	93.2	53	82	42	98	73	29	0	56	40	99.8	67	96	39	98.8	0	8
Cc1ccc2c(-c3ccncc3)c(-c3ccc(F)cc3)nn2c1.Cl [GW461484]	14	12	4	4	0	5	0	37	0	20	26	84	28	0	0	0	0	66	26	16
NC(=O)c1cc(-c2ccccc2)cc2c(C3CCNCC3)c[nH]c12 [GSK301362]	32	19	3	9	14	37	25	47	12	2	21	15	38	0	0	0	2	0	0	14
Nc1nc(Nc2ccccc2)cc(-c2ccc3c(N)n[nH]c3c2)n1 [GSK2225749]	17	10	18	0	0	10	19	2	9	0	12	63	0	0	74	0	73	0	0	0
CC(C)N1C(=O)Cc2cc(Nc3ncc(C(F)(F)F)c(NCc4cccc(S(C)(=O)=O)c4)n3)ccc21	38	52	43	16	5	62	57	97.6	89	0	4	14	17	25	0	4	28	10	47	0
CN(C)CC(O)COc1ccc(Nc2nccc(-c3cnn4nc(N5CCOCC5)ccc34)n2)cc1 (centres unmarked) [GW767488]	2	6	3	1	93.5	11	40	58	24	0	15	75	56	23	0	0	81	37	4	61
Cc1cc2cn[nH]c2cc1-c1cccc2c(N)c(C(N)=O)nnc12	35	0	0	0	50	0	19	10	2	31	20	34	0	23	1	27	28	0	0	23
O=C(NCCCN1CCOC1=O)c1cnc(NCc2cc(Cl)ccc2Cl)nc1NC1CCCC1	10	24	19	13	29	6	0	21	5	18	12	4	29	22	0	0	2	0	10	0
Cl.Oc1cc(-c2nc(-c3ccccc3)[nH]c2-c2ccncc2)ccc1Cl [SB-386023]	6	2	0	0	56	2	0	12	8	73	40	43	20	2	0	0	20	7	17	40
O=C(NCCNc1ccnc(NCc2ccc(F)cc2)n1)c1cc2ccccc2s1 [GSK1379944]	6	10	20	79	29	27	0	0	1	15	17	33	6	0	0	34	0	0	6	78

Source: publication PMC5540273 (PLoS ONE, 2017)
